Results on 6 molecules are retold here after PubChem BioAssay (EPA / NIEHS).

Results filed as inconclusive are left out. Active and inactive are the calls of the source. The calls were made as follows, unless noted: active = hit-call score of the fitted dose curve at least 0.9, where 1 is the maximum; inconclusive = response in the unintended direction; inactive = score below 0.9.

Assay [1] is described as follows: BSK_4H_Eotaxin3: BioMAP Diversity Plus: 4H Assay for Eotaxin 3 Biomarker Activity (AID 2283000; active = hit-call score of the fitted dose curve at least 0.9, where 1 is the maximum; inactive = score below 0.9;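 as to outcome: CCL26 protein level quantified by ELISA in parallel with SRB cytotoxicity check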). As to conditions: primary human endothelial cells (HUVEC); actives raise or lower the signal. The essentials:
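Readout is Eotaxin-3 (CCL26) level by ELISA in primary human umbilical vein endothelial cells harvested 24 h after chemical exposure; activity fitted in both directions against DMSO control.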

Assay [2] deals with human Peroxisome Proliferator-activated Receptor alpha (PPARa), PPARA (gene 5465) (UniProt Q07869). In words: ATG_PPARa_TRANS: Attagene TRANS-FACTORIAL HepG2 Assay for human Peroxisome Proliferator-activated Receptor alpha (PPARa) (AID 2283001). In outline: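 Reporter transcripts from GAL4-UAS units in transfected HepG2 were quantified 24 h after dosing. Detection used reverse transcription, PCR, fluorescent primer extension and capillary electrophoresis, with DMSO as baseline.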
Sequence of human Peroxisome Proliferator-activated Receptor alpha (PPARa), PPARA (gene 5465) (Q07869 whole entry, looked up, the tested form may be a part): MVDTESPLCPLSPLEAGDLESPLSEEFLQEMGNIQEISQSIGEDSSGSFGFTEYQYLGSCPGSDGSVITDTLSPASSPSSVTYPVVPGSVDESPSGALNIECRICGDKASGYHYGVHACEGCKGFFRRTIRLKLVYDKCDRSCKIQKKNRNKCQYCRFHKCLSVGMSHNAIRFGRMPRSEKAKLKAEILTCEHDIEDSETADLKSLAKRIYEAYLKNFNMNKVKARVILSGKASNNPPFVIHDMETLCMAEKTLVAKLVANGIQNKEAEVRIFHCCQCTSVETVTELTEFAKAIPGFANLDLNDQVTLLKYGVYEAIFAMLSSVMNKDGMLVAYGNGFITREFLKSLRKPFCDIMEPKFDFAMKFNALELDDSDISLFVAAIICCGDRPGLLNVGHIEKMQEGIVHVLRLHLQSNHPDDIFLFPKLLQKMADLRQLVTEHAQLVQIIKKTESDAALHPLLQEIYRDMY

Read-out in assay [3]: Intercellular Adhesion Molecule 1 (ICAM1), ICAM1 (gene 3383)
In words: BSK_3C_ICAM1: BioMAP Diversity Plus: 3C Assay for Intercellular Adhesion Molecule 1 (ICAM1) Biomarker Activity (AID 2283003; active = hit-call score of the fitted dose curve at least 0.9, where 1 is the maximum; inactive = score below 0.9). As to conditions: primary human endothelial cells (HUVEC); actives raise or lower the signal. The essentials:
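Human vascular endothelial primary cells, 3C conditions, 24 h treatment. ICAM-1 by ELISA.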

In assay [4] the target is human Retinoic Acid Receptor beta (RARb), RARB (gene 5915) (UniProt P10826). In words: ATG_RARb_TRANS: Attagene TRANS-FACTORIAL HepG2 Assay for human Retinoic Acid Receptor beta (AID 2283004). In outline:
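Readout is reporter mRNA induction: RNA reverse-transcribed, PCR-amplified, FAM-labelled, HpaI-cut and resolved by capillary electrophoresis. Transiently transfected HepG2 cells carrying exogenous NR–Gal4 chimeras were dosed for 24 h; activity fitted upward relative to DMSO.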

Assay [5] in a line: BSK_3C_Proliferation: Cell Proliferation Assessment in the BioMAP Diversity Plus: 3C Assay (AID 2283006; active = hit-call score of the fitted dose curve at least 0.9, where 1 is the maximum; inactive = score below 0.9;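 as to AC50: potency may reflect either rise or fall in cell number versus DMSO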). As to conditions: primary human endothelial cells (HUVEC). The essentials: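 Proliferation of human vascular endothelial primary cells after 48 h dosing, quantified as SRB-stained protein at 560 nm relative to DMSO.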
Assay [6] addresses Peroxisome proliferator-activated receptor gamma (Homo sapiens) (UniProt P37231). Briefly: ATG_PPARg_TRANS: Attagene TRANS-FACTORIAL HepG2 Assay for human Peroxisome Proliferator-activated Receptor-gamma (PPARg) (AID 2283007). In outline:
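Endpoint reflects upward reporter mRNA change versus DMSO controls. Setup: transiently transfected HepG2, GAL4-UAS reporters driven by chimeric NR-Gal4, 24 h incubation, RT-PCR with capillary electrophoresis read-out.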

Assay [7] concerns the target Nuclear receptor subfamily 1 group I member 2 (Homo sapiens) (UniProt O75469). Briefly: ATG_PXR_TRANS: Attagene TRANS-FACTORIAL HepG2 Assay for human Pregnane X Receptor (PXR) (AID 2283008). The essentials:
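Fluorescence intensity of FAM-labelled, HpaI-digested reporter amplicons, separated by capillary electrophoresis, quantifies induction. HepG2 cells with PXR-Gal4 trans-reporter system were exposed 24 h; DMSO defines baseline.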

The target in assay [8] is human Retinoic Acid Receptor gamma (RARg), RARG (gene 5916) (UniProt P13631). In words: ATG_RARg_TRANS: Attagene TRANS-FACTORIAL HepG2 Assay for human Retinoic Acid Receptor gamma (RARg) (AID 2283009). In outline: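 HepG2, RARg-GAL4 TRANS system, 24 h exposure; reporter mRNA by RT-PCR + CE fluorescence; increase over DMSO.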
Assay [9] addresses human RAR-related Orphan Receptor gamma (RORg), RORC (gene 6097) (UniProt P51449). In words: ATG_RORg_TRANS: Attagene TRANS-FACTORIAL HepG2 Assay for human RAR-related Orphan Receptor gamma (RORg) (AID 2283011). The essentials: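 Transient MRTU transfection of HepG2 (TRANS format, exogenous NR-Gal4 chimera). 24 h dosing. Total RNA → oligo(dT) RT → PCR → 6-FAM labelling → HpaI cut → CE. Gain vs DMSO.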

Assay [10] deals with Retinoic acid receptor RXR-alpha (Homo sapiens) (UniProt P19793). In words: ATG_RXRa_TRANS: Attagene TRANS-FACTORIAL HepG2 Assay for human Retinoid X Receptor alpha (RXRa) (AID 2283012). The essentials: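 Cells (HepG2) carried transiently transfected GAL4-responsive reporter units. Following a 24 h chemical incubation, reporter mRNA induction was read via RT-PCR fragment analysis; DMSO served as negative control and baseline.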
Sequence of Retinoic acid receptor RXR-alpha (Homo sapiens) (P19793 whole entry, looked up, the tested form may be a part): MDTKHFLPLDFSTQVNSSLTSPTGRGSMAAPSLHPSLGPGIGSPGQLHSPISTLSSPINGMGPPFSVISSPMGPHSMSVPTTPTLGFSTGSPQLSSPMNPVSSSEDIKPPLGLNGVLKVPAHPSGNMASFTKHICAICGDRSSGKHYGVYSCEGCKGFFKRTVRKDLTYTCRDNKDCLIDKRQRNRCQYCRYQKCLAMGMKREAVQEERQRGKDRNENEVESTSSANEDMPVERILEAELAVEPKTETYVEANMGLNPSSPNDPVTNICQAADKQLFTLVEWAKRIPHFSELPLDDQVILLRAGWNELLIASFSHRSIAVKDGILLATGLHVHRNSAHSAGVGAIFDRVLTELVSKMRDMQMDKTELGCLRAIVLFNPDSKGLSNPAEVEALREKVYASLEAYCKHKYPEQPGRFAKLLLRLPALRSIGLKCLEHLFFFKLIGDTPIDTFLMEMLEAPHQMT

Assay [11] has as its target human Retinoid X Receptor beta (RXRb), RXRB (gene 6257) (UniProt P28702). Briefly: ATG_RXRb_TRANS: Attagene TRANS-FACTORIAL HepG2 Assay for human Retinoid X Receptor beta (RXRb) (AID 2283013). The essentials: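 Multiplexed TRANS reporter assay in HepG2; 24 h dosing; reporter mRNA by RT-PCR/CE fluorescence; gain-of-signal relative to DMSO.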
Read-out in assay [12]: E-selectin (Homo sapiens) (UniProt P16581)
Briefly: BSK_3C_Eselectin: BioMAP Diversity Plus: 3C Assay for Eselectin Biomarker Activity (AID 2283015; active = hit-call score of the fitted dose curve at least 0.9, where 1 is the maximum; inactive = score below 0.9;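 as to outcome: cell surface E-selectin protein quantified by ELISA 24 h after dosing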). As to conditions: primary human endothelial cells (HUVEC); actives raise or lower the signal. The essentials:
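HUVEC, 3C stimulation; compound exposure 24 h; E-selectin by ELISA; gain- or loss-of-signal fitted bidirectionally vs DMSO baseline.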

Read-out in assay [13]: Interleukin-1 alpha (IL1a), IL1A (gene 3552)
Briefly: BSK_BE3C_IL1a: BioMAP Diversity Plus: BE3C Assay for Interleukin-1 alpha (IL1a) Biomarker Activity (AID 2283016; active = hit-call score of the fitted dose curve at least 0.9, where 1 is the maximum; inactive = score below 0.9). As to conditions: primary human bronchial epithelial cells; actives raise or lower the signal. In outline: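 Cultures of primary human bronchial epithelial cells receive test chemical. After 24 h, IL-1a is quantified by ELISA, while parallel wells are fixed in TCA and SRB-stained for total protein. Changes in either direction are fitted relative to DMSO.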

Read-out in assay [14]: Monocyte Chemoattractant Protein-1 (MCP1), CCL2 (gene 6347)
Briefly: BSK_3C_MCP1: BioMAP Diversity Plus: 3C Assay for Monocyte Chemoattractant Protein-1 (MCP1) Biomarker Activity (AID 2283017; active = hit-call score of the fitted dose curve at least 0.9, where 1 is the maximum; inactive = score below 0.9). As to conditions: primary human endothelial cells (HUVEC); actives raise or lower the signal. In outline:
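HUVEC, 3C system; 24 h chemical exposure; MCP-1 by ELISA; bidirectional curve fit vs DMSO baseline.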

Read-out in assay [15]: Monocyte Chemoattractant Protein-1 (MCP1), CCL2 (gene 6347)
In words: BSK_4H_MCP1: BioMAP Diversity Plus: 4H Assay for Monocyte Chemoattractant Protein-1 (MCP1) Biomarker Activity (AID 2283018; active = hit-call score of the fitted dose curve at least 0.9, where 1 is the maximum; inactive = score below 0.9). As to conditions: primary human endothelial cells (HUVEC); actives raise or lower the signal. The essentials:
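Readout: MCP-1 ELISA on compound-treated HUVEC, sampled 24 h post-dosing. Baseline and negative control DMSO; bidirectional fit. Overt toxicity checked alongside by sulforhodamine B protein staining at time of biomarker measurement.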

Read-out in assay [16]: Human Leukocyte Antigen - DR isotype (HLADR), HLA-DRA (gene 3122)
Briefly: BSK_3C_HLADR: BioMAP Diversity Plus: 3C Assay for Human Leukocyte Antigen - DR isotype (HLADR) Biomarker Activity (AID 2283019; active = hit-call score of the fitted dose curve at least 0.9, where 1 is the maximum; inactive = score below 0.9;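 as to outcome: ELISA of cell-surface HLA-DR on HUVEC 24 h after dosing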). As to conditions: primary human endothelial cells (HUVEC); actives raise or lower the signal. The essentials: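 HUVEC, 3C stimulation, 24 h post-dose; HLA-DR by ELISA; bidirectional curve fit vs DMSO baseline; gain or loss of signal scored.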

The target of assay [17] is human Peroxisome Proliferator-activated Receptor delta (PPARd), PPARD (gene 5467) (UniProt Q03181). Briefly: ATG_PPARd_TRANS: Attagene TRANS-FACTORIAL HepG2 Assay for human Peroxisome Proliferator-activated Receptor delta (PPARd) (AID 2283002). In outline: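 Cell-based TRANS reporter: HepG2, transient MRTU transfection, 24 h exposure. Readout = reporter mRNA (RT-PCR/CE, 6-FAM). Gain-of-signal fit vs DMSO control.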
Sequence of human Peroxisome Proliferator-activated Receptor delta (PPARd), PPARD (gene 5467) (Q03181 whole entry, looked up): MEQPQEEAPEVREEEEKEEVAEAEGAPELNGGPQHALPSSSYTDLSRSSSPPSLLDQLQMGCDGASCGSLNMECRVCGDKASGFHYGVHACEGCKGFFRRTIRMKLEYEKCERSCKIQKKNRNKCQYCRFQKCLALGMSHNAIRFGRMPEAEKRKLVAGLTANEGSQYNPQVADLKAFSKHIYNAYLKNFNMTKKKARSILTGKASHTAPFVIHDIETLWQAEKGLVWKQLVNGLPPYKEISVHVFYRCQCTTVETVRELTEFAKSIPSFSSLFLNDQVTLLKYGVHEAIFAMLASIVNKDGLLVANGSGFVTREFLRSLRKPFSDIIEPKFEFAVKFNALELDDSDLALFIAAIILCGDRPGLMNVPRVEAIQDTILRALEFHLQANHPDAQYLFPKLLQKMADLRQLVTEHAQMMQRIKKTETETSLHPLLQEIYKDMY

Assay [18] deals with human RAR-related Orphan Receptor beta (RORb), RORB (gene 6096) (UniProt Q92753). In words: ATG_RORb_TRANS: Attagene TRANS-FACTORIAL HepG2 Assay for human RAR-related Orphan Receptor beta (RORb) (AID 2283010). In outline:
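In this TRANS-format test, human HepG2 cells express chimeric NR-Gal4 fusion proteins driving GAL4-UAS reporters. After 24 h dosing, reporter transcripts are measured by fluorescent RT-PCR/capillary electrophoresis, with DMSO as negative control.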

Assay [19] concerns the target Retinoic acid receptor alpha (Homo sapiens) (UniProt P10276). Briefly: ATG_RARa_TRANS: Attagene TRANS-FACTORIAL HepG2 Assay for human Retinoic Acid Receptor alpha (RARa) (AID 2283005). In outline:
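Reporter transcripts, measured by RT-PCR with fluorescent labeling and capillary electrophoresis after 24 h dosing, reflect activity of an exogenous human RARa–GAL4 fusion in transiently transfected HepG2. Fitted for increase relative to DMSO.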

In assay [20] the target is human Thyroid Receptor alpha (THRa1), THRA (gene 7067) (UniProt P10827). In words: ATG_THRa1_TRANS: Attagene TRANS-FACTORIAL HepG2 Assay for human Thyroid Receptor alpha (THRa1) (AID 2283014). The essentials:
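Transient HepG2 transfection, NR-Gal4 chimera driving GAL4-UAS reporters; 24 h compound exposure; total RNA, oligo(dT) RT, PCR, fluorescent primer extension, capillary electrophoresis. Upward direction vs DMSO control.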

Sequence of E-selectin (Homo sapiens) (P16581 whole entry, looked up): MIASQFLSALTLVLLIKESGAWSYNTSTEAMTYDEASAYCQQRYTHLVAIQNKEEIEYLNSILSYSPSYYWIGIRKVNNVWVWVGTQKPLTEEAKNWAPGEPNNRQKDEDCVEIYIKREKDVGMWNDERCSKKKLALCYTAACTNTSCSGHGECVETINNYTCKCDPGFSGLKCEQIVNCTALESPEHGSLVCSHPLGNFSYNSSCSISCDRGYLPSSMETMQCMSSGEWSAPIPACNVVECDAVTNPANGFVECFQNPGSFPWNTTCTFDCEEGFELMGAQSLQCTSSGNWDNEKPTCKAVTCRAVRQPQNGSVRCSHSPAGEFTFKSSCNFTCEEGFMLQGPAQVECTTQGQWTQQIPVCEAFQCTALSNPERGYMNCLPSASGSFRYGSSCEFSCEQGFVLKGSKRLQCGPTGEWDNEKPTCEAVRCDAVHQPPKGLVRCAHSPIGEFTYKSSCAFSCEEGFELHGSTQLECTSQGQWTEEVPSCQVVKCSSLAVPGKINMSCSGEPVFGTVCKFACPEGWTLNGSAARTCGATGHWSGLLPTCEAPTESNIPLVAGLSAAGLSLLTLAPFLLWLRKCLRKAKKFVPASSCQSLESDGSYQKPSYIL
Sequence of Retinoic acid receptor alpha (Homo sapiens) (P10276 whole entry, looked up, the tested form may be a part): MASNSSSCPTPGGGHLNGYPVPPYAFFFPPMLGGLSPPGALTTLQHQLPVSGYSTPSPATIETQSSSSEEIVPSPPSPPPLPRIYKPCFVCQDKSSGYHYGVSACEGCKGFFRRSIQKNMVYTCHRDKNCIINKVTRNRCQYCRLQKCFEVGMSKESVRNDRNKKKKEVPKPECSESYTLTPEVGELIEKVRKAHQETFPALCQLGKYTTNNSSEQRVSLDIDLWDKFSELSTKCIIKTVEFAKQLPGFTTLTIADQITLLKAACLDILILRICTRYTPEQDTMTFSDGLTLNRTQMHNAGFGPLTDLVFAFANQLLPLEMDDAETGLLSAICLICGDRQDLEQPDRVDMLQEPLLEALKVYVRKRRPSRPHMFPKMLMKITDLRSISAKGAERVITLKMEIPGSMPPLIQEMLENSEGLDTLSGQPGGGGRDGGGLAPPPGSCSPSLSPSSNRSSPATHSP
Sequence of human RAR-related Orphan Receptor gamma (RORg), RORC (gene 6097) (P51449 whole entry, looked up, the tested form may be a part): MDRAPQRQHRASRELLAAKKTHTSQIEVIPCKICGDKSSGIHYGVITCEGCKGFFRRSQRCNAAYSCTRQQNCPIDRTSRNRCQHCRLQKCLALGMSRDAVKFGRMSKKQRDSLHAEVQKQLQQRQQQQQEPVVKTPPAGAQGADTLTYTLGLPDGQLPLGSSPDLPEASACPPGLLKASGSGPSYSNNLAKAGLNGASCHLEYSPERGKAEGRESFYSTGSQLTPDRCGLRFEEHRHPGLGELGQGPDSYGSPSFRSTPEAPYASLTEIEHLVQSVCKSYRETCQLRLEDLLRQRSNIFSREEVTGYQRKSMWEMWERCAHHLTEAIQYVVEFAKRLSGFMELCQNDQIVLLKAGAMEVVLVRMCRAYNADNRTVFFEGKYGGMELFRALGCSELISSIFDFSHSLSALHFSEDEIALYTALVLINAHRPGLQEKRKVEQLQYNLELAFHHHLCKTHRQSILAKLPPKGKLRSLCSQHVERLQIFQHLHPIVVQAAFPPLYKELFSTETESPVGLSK
Sequence of human Retinoic Acid Receptor beta (RARb), RARB (gene 5915) (P10826 whole entry, looked up, the tested form may be a part): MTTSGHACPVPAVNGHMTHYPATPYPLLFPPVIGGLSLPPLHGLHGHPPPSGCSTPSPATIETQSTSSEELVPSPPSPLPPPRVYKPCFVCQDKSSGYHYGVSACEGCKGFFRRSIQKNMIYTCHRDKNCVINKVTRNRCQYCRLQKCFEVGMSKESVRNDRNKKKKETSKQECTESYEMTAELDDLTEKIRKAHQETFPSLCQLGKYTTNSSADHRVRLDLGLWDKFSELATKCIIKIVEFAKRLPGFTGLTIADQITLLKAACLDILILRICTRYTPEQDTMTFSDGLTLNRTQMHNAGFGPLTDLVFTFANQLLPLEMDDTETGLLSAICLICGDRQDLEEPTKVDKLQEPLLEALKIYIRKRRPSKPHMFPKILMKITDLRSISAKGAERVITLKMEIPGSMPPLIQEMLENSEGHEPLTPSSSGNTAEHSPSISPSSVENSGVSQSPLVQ
Sequence of human Retinoid X Receptor beta (RXRb), RXRB (gene 6257) (P28702 whole entry, looked up): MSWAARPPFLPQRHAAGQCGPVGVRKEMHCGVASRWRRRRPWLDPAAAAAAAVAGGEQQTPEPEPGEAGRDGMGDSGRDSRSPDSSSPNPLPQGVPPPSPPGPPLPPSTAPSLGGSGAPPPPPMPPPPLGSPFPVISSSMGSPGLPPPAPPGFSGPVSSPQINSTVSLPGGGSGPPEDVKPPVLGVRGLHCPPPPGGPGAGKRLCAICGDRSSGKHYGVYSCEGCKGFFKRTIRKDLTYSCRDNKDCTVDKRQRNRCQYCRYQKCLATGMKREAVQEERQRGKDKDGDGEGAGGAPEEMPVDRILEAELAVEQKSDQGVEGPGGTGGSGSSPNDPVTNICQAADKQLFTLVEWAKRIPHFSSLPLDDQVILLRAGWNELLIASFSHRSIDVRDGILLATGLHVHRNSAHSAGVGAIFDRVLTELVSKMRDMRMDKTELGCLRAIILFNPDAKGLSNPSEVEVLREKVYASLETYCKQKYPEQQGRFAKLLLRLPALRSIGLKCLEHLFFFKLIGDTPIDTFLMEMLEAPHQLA
Sequence of human Thyroid Receptor alpha (THRa1), THRA (gene 7067) (P10827 whole entry, looked up, the tested form may be a part): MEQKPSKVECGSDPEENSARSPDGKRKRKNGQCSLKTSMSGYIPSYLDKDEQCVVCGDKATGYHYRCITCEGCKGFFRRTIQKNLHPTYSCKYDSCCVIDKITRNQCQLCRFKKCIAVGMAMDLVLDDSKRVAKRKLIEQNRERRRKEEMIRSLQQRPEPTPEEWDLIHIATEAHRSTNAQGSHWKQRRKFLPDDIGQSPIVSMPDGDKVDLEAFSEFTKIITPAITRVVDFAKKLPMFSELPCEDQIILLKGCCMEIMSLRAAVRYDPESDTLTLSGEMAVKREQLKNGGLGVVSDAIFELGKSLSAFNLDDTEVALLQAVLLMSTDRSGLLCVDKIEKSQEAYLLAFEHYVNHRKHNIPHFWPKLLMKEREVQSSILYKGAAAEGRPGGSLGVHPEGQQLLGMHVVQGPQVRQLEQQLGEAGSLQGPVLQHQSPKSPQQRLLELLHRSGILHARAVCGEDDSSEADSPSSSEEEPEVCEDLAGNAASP
Sequence of Peroxisome proliferator-activated receptor gamma (Homo sapiens) (P37231 whole entry, looked up, the tested form may be a part): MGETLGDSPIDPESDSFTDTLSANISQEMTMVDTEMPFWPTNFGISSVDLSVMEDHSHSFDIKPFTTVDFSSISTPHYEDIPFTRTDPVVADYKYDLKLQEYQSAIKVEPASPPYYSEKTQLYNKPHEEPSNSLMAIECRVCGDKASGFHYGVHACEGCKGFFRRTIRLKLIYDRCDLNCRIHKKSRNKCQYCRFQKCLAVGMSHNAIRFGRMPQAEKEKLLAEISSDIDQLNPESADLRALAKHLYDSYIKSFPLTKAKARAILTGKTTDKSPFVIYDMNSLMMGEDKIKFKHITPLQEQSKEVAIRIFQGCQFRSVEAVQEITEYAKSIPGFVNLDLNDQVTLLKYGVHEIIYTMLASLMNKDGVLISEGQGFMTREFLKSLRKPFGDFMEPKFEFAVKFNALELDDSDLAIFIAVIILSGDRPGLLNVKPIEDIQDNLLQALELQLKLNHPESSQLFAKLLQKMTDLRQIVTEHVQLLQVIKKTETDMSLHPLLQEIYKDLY

Regarding `CCN(CC)C(=O)SCc1ccc(Cl)cc1`, the outcome in assay [1], in assay [2], in assay [3], in [4], in assay [5] and in assay [7] was inactive. Moreover, the molecule was called inactive in assay [8], in assay [9], in [10], in assay [11], in assay [12] and in [13]. For the same molecule, the result in assay [15] and in assay [16] was inactive. Moreover, the results for the AC50 in [6] and in [14] were 37.1 µM (active) and 3.72 µM (active), respectively.
On to `CNC(=O)CSP(=S)(OC)OC`, for which the outcome in [1], in assay [2], in assay [17], in assay [3], in [5] and in assay [6] was inactive. Further, the molecule was called inactive in assay [18], in assay [9], in [12], in [13], in [14] and in assay [15]. Also, the result in assay [16] was inactive.
With `N#Cc1c(Cl)c(Cl)c(Cl)c(C#N)c1Cl`, the AC50 in [1] is 1.82 µM (active); in [3], 1.77 µM (active); in assay [5], 0.148 µM (active); in assay [12], 1.46 µM (active); in assay [13] it was 2.48 µM (active); in assay [14] it was 1.98 µM (active). Besides, the AC50 in [15] is 1.48 µM (active); in assay [16], 0.166 µM (active). For the same molecule, the molecule was called inactive in assay [2], in [17], in [4], in assay [19], in assay [6] and in [8]. The molecule was classed as inactive in assay [18], in [9], in [10], in assay [11] and in assay [20].
Turning to `CC1(c2ccc(Oc3ccccc3)cc2)OC(=O)N(Nc2ccccc2)C1=O` (stereo not given), the AC50 was 16.5 µM (active) in [1]; 14 µM (active) in assay [5]; 30.9 µM (active) in assay [12]; 33.3 µM (active) in assay [14]; 16.3 µM (active) in [15]; 24 µM (active) in assay [16]. Also, the molecule was classed as inactive in assay [2], in assay [17], in [3], in [4], in assay [19] and in [6]. Moreover, the molecule was classed as inactive in [8], in [10], in assay [11], in assay [20] and in assay [13].
For the molecule `COC(=O)c1ccccc1CS(=O)(=O)NC(=O)Nc1nc(OC)cc(OC)n1`, the outcome in [1], in assay [2], in assay [17], in [3], in [4] and in assay [19] was inactive. Moreover, the result in assay [5], in assay [6], in assay [8], in assay [18], in assay [10] and in assay [11] was inactive. The molecule was classed as inactive in [20], in [12], in [13], in assay [14], in [15] and in assay [16].
For `O=C(O)COc1ccc(Cl)cc1Cl`, the outcome in [1], in assay [2], in assay [17], in assay [3], in assay [5] and in assay [18] was inactive. Besides, the molecule was called inactive in [11], in assay [12], in assay [13], in assay [14], in assay [15] and in assay [16].
